The values below come from PubChem BioAssay (NCATS).

The target in test [1] is Cytochrome P450 3A7 (Homo sapiens) (UniProt P24462). The experiment in a line: Cytochrome P450 family 3 subfamily A member 7 (CYP3A7) small molecule antagonists: luciferase biochemical qHTS assay (AID 1963596). Note: nearly all actives have a fitted effect of over 40% in size. To be noted: P450-Glo CYP3A7 enzyme luminescence, 1 h; series mostly up to 57.4 µM. Put shortly: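 Luminescence read-out (relative luminescence units) after 20 min with detection reagent, which stops the reaction. Enzyme, proluciferin substrate and compound preincubated 10 min, RT; NADPH regeneration system then started 1 h reaction. Ketoconazole as positive control.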
Chain of Cytochrome P450 3A7 (Homo sapiens) (P24462 whole entry, looked up): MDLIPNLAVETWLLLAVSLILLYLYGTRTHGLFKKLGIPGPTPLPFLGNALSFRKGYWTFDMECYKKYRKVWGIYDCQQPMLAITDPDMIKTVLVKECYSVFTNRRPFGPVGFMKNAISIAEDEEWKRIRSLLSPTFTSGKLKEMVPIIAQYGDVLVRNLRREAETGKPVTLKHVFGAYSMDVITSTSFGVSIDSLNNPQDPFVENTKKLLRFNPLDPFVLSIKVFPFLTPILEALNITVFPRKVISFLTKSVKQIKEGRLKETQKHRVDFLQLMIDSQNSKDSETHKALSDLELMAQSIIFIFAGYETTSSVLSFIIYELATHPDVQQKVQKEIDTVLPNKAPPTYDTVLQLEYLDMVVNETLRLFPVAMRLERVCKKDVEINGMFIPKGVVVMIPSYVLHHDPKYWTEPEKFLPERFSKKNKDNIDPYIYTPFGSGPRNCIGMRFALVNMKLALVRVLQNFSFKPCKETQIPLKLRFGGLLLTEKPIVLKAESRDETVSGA
On the technique in general: Quantitative high-throughput screening tests each substance at several concentrations.

Test [2] in a line: Cellular viability qHTS for adrenocortical cancer (ACC) cell line NCI-H295R (AID 1963990). Note: nearly all actives have a fitted effect of over 60% in size. To be noted: CellTiter-Glo ATP luminescence, 48 h; series mostly up to 46.1 µM. Put shortly:
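Viability of NCI-H295R after 48 h of treatment (final up to 46 uM) measured through cellular ATP luminescence.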

Test [3] in a line: Viability qHTS for spleen associated tyrosine kinase inhibitor (SYKi) naive MV4-11 cells (AID 1963823). Note: nearly all actives have a fitted effect of over 40% in size. To be noted: MV4-11 AML viability, CellTiter-Glo luminescence, 72 h; series mostly up to 45 µM. Put shortly: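 qHTS, SYK inhibitor-naive MV4-11; 500 cells/well; 72 hr compound exposure, 37 C; CellTiter-Glo added, 10 min RT; luminescence read.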
Test [4] in a line: Cellular viability qHTS for adrenocortical cancer (ACC) cell line SW-13 (AID 1963989).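 For activity (max response): cells grown in serum-free medium with ITS supplement; % is set by controls: 0 for no effect and ±100 for the full control effect.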 Note: nearly all actives have a fitted effect of over 65% in size. To be noted: SW-13 ACC cells viability, CellTiter-Glo, 48 h; activity (max response): active compounds read low. The procedure, abridged:
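Here, serum-free SW-13 cultures were dosed up to 46 uM. Following 48 h, ATP-dependent luminescence (CellTiter-Glo) reported viable cells, and logistic modeling produced IC50 values.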

Structures are written as SMILES. Results filed as inconclusive are left out. Values without a mark were called inactive. The source made the active and inactive calls. Calls come from the whole dose curve; as a rule, active = well fitted curve in the direction sought with a large enough effect; inconclusive = small, poorly fitted or top-dose-only effect, or another doubt; inactive = no such curve, though single readings can be large; an effect the other way counts as inactive or inconclusive.
Potency is the fitted concentration of half-maximal effect.

Regarding `CN1CC[C@]23c4c5ccc(O)c4O[C@H]2[C@@H](O)CC[C@H]3[C@H]1C5`, the Potency result in test [1] and in test [2] was “inactive” each time. Take `COC1=CC(=O)O[C@@H](CCc2ccccc2)C1`: the Potency result in test [3] is “inactive”.

Regarding `CC[C@H]1C2CC3[C@@H]4N(C)c5ccccc5[C@]45C[C@@H]([C@H]2[C@H]5O)N3[C@@H]1O`, in test [3], the Potency entry is “inactive”. `CC(C)C1(OO)C=C2C(=O)CC3C(C)(C(=O)O)CCCC3(C)C2CC1` (stereo not given): the Potency entry in test [3] was “inactive”. The same measure, in the same setting: the same measure for `C[C@@H]1C(=O)O[C@H]2[C@H](O)[C@@]34[C@@H]5OC(=O)[C@@]3(O[C@@H]3OC(=O)[C@@H](O)[C@@]34[C@H](C(C)(C)C)[C@H]5O)[C@@]12O`: “inactive”.

In the case of `CCN[C@H](C)Cc1cccc(C(F)(F)F)c1`, the Potency entry in test [1] and in test [2] was “inactive” in each case. For the same molecule, in test [4], the activity (max response) was -4.65%. In the case of `C=C(C)[C@@]12O[C@@H]1[C@@]1(C)C(=CC2=O)CC[C@@H](OC(C)=O)[C@@H]1C`, in test [3], the Potency is 2310 nM (active).

For the molecule `CCCCC(CC)COC(=O)c1ccccc1C(=O)OCC(CC)CCCC` (stereo not given), the Potency result in test [1] and in test [2] was “inactive” throughout. The activity (max response) in test [4] was 14%. As to `CC(=O)[O][Hg][c]1ccccc1`, the Potency in test [1] was 977 nM (active); in test [4] it was 1300 nM (active); in test [2], 1460 nM (active). Take `CN(C)C(=O)Oc1cc(OC(=O)N(C)C)cc(C(O)CNC(C)(C)C)c1` (stereo not given): the Potency entry in test [1] and in test [2] was “inactive” throughout. Also, the activity (max response) in test [4] is -8.28%. Take `Nc1ccn(CC(CO)OCP(=O)(O)O)c(=O)n1` (stereo not given): the Potency result in test [3] is “inactive”. Take `CC[C@H]1C[C@H]2[C@@H]3CCC4=CC(=O)CC[C@@H]4[C@H]3CC[C@]2(C)[C@H]1O`: in test [3], the Potency is 18800 nM (active). Still for that read-out and setting: next, `C/C=C(/C)C1C=CC2CC(C)CC(C)C2C1/C(O)=C1\C(=O)NC(CC(C)(O)C(=O)O)C1=O` (stereo not given): “inactive”. Turning to `CC[N+]1(CCOC(=O)C(O)(c2ccccc2)c2ccccc2)CCCCC1`, the Potency entry in test [1] and in test [2] was “inactive” throughout. In addition, the activity (max response) in test [4] is 4.14%. In the case of `Nc1ccccc1C(=O)O`, the Potency entry in test [1] and in test [2] was “inactive” in each case.

Regarding `C=C(C)[C@@]12O[C@@H]1[C@@]1(C)C(=C[C@H]2O)CC[C@@H](O)[C@@H]1C`, in test [3], the Potency entry is “inactive”. Consider `Nc1ccc([N+](=O)[O-])cc1`, for which the Potency entry in test [1] and in test [2] was “inactive” each time. In the case of `CC(=O)OC1CC(O)C(C)(C)C2CC(OC(C)=O)C3(C)C(CCC4(C)C(c5ccoc5)C(=O)C5OC543)C12C` (stereo not given), the Potency result in test [3] was “inactive”.

As to `CC(C)(O)C(Cl)(Cl)Cl`, the Potency result in test [1] and in test [2] was “inactive” each time. In test [4], the activity (max response) is 9.4%.

Regarding `CN1CN(c2ccccc2)C2(CCN(CCCC(=O)c3ccc(F)cc3)CC2)C1=O`, the Potency entry in test [3] is “inactive”. With `COP(=O)(OC)OC=C(Cl)Cl`, the Potency entry in test [1] and in test [2] was “inactive” in each case. For the same molecule, in test [4], the activity (max response) is 13.5%. For the molecule `CC[C@H]1C2CC3[C@@H]4N(C)c5ccccc5[C@]45C[C@@H]([C@H]2[C@H]5O)N3[C@H]1O`, the Potency entry in test [3] was “inactive”. Still for that read-out and setting: next, `COC1CC(O[C@H]2CC[C@]3(C=O)C4CC[C@]5(C)[C@@H](C6=CC(=O)OC6)CC[C@]5(O)[C@@H]4CC[C@@H]3C2)OC(C)C1O[C@@H]1O[C@H](CO)[C@@H](O[C@@H]2O[C@H](CO)[C@@H](O)[C@H](O)[C@H]2O)[C@H](O)[C@H]1O` (stereo not given in full): 174 nM (active). As for `Fc1cc(Br)ccc1CBr`, the Potency entry in test [1] and in test [2] was “inactive” each time. For the same molecule, the activity (max response) in test [4] is 13.3%. For `C[C@]12CC[C@H](O)CC1=CC[C@@H]1C2CC[C@]2(C)[C@@H](C3=CC(=O)OC3)CC[C@]12O` (stereo not given in full), in test [3], the Potency was 11400 nM (active). On to `CCCN1CCC[C@@H]2Cc3[nH]ncc3C[C@H]21`, for which the Potency entry in test [1] and in test [2] was “inactive” throughout. Also, the activity (max response) in test [4] is 1.08%.

Take `CNC(C)Cc1ccccc1OC` (stereo not given): the Potency result in test [1] and in test [2] was “inactive” in each case. In test [4], the activity (max response) is -2.94%. Consider `COC1CC(=C(c2cccs2)c2cccs2)C[N+](C)(C)C1` (stereo not given), for which the Potency entry in test [1] and in test [2] was “inactive” throughout. In the case of `CCCC1CCCCN1` (stereo not given), the Potency result in test [1] and in test [2] was “inactive” throughout. Moreover, in test [4], the activity (max response) was 12.1%. For the molecule `NC(=O)[C@@H](CC1CC1)[C@@H](CCC(F)(F)F)C(=O)N[C@H]1N=C(c2ccccc2)c2cccc(F)c2NC1=O`, the Potency entry in test [1] and in test [2] was “inactive” in each case. In test [4], the activity (max response) was -14.1%.

Consider `CO[C@H]1C[C@H](O[C@H]2CC[C@]3(CO)[C@H]4CC[C@]5(C)[C@@H](C6=CC(=O)OC6)CC[C@]5(O)[C@@H]4CC[C@]3(O)C2)O[C@H](C)[C@H]1O`, for which, in test [3], the Potency is 100 nM (active). `O=S(=O)(c1ccc(Cl)cc1)c1ccc(Cl)cc1`: the Potency in test [1] was 2020 nM (active). Further, the Potency result in test [2] was “inactive”.

On to `COC1CC(O[C@H]2CC[C@]3(C=O)C4CC[C@]5(C)[C@@H](C6=CC(=O)OC6)CC[C@]5(O)[C@@H]4CC[C@]3(O)C2)OC(C)C1O[C@@H]1O[C@H](CO)[C@@H](O)[C@H](O)[C@H]1O` (stereo not given in full), for which, in test [3], the Potency was 86.2 nM (active). For the molecule `NC(=O)c1cc([N+](=O)[O-])cc([N+](=O)[O-])c1`, the results for the Potency in test [1] and in test [2] were 11000 nM (active) and 3660 nM (active), respectively. Also, the activity (max response) in test [4] was -5.23%.
